From PubChem BioAssay AID1508607 (The Scripps Research Institute Molecular Screening Center, 2020)
About 20 (0.9%) of roughly 2,300 compounds were called active.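 The calls were made as follows: active = mean percent activation across replicates above the counterscreen hit cutoff of 9.17%; inactive = the rest.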 Many of the other results were omitted from the sample, so actives are more common in it than they were.

Molecular target: Glucose-dependent insulinotropic receptor (Homo sapiens) (UniProt Q8TDV5)
Sequence (Q8TDV5 whole entry, looked up): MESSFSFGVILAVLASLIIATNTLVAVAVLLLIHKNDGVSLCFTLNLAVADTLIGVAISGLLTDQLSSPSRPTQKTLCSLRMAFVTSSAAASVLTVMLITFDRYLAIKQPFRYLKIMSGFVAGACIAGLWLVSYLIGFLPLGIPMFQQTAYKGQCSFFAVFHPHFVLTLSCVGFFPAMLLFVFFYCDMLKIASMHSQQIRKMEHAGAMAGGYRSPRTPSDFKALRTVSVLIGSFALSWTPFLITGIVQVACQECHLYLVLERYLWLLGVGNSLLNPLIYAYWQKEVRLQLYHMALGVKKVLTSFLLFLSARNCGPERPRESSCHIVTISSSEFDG
Test: GPR119 activators in beta-arrestin cells, confirmation, counter-screen for GPR151 activator project, cell-based, PathHunter beta-arrestin, luminescence, set 2 (AID 1508607);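 also: 0% = median of sample wells and 100% = wells given EA reagent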
Settings: 90 min, at 11.2 µM, hits give high values

SMILES | activation
CC[n+]1c(/C=C/C=C2\N(C)c3ccccc3C2(C)C)n(-c2ccccc2)c2cc(Cl)ccc21 | 4.85% (inactive)
CCn1c(/C=C/C=C2\N(C)c3ccccc3C2(C)C)[n+](Cc2ccccc2)c2ccccc21 | 15.3% (active)
C[C@H]1CC[C@@H]2[C@@H](C)[C@H]3[C@H](CC4[C@@H]5CC=C6CC(O[C@@H]7O[C@H](CO)C(O[C@@H]8O[C@@H](C)[C@H](O)[C@@H](O)[C@H]8O)[C@H](O)[C@H]7O[C@@H]7O[C@@H](C)[C@H](O)[C@@H](O)[C@H]7O)CC[C@]6(C)[C@H]5CC[C@@]43C)N2C1 (stereo not given in full) | 28.4% (active)
COc1ccc2[nH]c(C)c(CCNCc3ccc(OC(F)(F)F)cc3)c2c1 | 0.78% (inactive)
O=C(NCc1ccc(Cl)cc1)C(Cl)(Cl)Cl | 1.33% (inactive)
COc1cccc(C2N(c3ccccn3)C(=O)C3CCCN32)c1 (stereo not given) | -1.97% (inactive)
O=c1c2ccccc2nc(/C=C/c2ccccc2)n1-c1cccc(C(F)(F)F)c1 | 1.19% (inactive)
COc1ccc(CN2CCNCC2CCO)c(C)c1C (stereo not given) | 0.92% (inactive)
COCCN1C(=S)NC2c3cccc(OC)c3OC1(C)C2C(=O)OC (stereo not given) | -2.57% (inactive)
CC[n+]1c(/C=C/C=C2\N(C)c3ccccc3C2(C)C)n(-c2ccccc2)c2ccc(C)cc21 | 2.58% (inactive)
CCN1C(=O)c2ccccc2Sc2ccc(C(=O)N3CCC4(CC3)OCCO4)cc21 | 0.67% (inactive)
CCc1ccc(NC(=O)CN2CC(c3ccccc3)CC2=O)cc1 (stereo not given) | 2.2% (inactive)
O=C(NC(O)C(Cl)(Cl)Cl)c1ccccc1 (stereo not given) | -0.61% (inactive)
C[C@@H]1O[C@@H](O[C@H]2C[C@@H](O)[C@]3(CO)[C@H]4[C@H](O)C[C@]5(C)[C@@H](C6=CC(=O)OC6)CC[C@]5(O)[C@@H]4CC[C@]3(O)C2)[C@H](O)[C@H](O)[C@H]1O | 18.4% (active)
Cc1cccc(C)c1-n1nnnc1C1(NCCc2c(C)[nH]c3ccccc23)CCCCC1 | -3.88% (inactive)
